tim10-1 inh: tim10-1 yeast growth inhibition; 330,000 compounds, 2.2% hits; AID 463190; inhibition, % at 20 µM; S. cerevisiae tim10-1 ts strain growth, BacTiter-Glo, 24 h;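 active = inhibition of at least 40%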;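 note: mutant grown at 25 °C; 0% = DMSO wells with yeast and 100% = wells holding no yeast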
tim23-1 inh: tim23-1 yeast growth inhibition; S. cerevisiae tim23-1 growth, BacTiter-Glo luminescence, 24 h; 330,000 compounds, 1.3% hits; AID 463212; inhibition, % at 20 µM;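 active = growth inhibition of the mutant yeast at or above 50%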;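 note: temperature-sensitive mutant grown at 25 °C; plate controls were DMSO-treated mutant yeast for no effect and medium wells lacking yeast for full effect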
Yeast superoxide: yeast age-related superoxide inhibition as caloric restriction mimetic. S. cerevisiae aged cells, superoxide DHE fluorescence; stronger effect = lower value. superoxide response (% of plate mean), % at 10 µM. 330,000 compounds, 0.18% hits;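 active = superoxide response under a set limit, about three screen SD below normal, cut at about 65% in these data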;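 note: yeast aged for seven days with compound at 30 °C before DHE staining; 100% = average MFI of all compound-treated wells on the plate with controls excluded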
TIM10 inh: inhibits growth of TIM10 yeast strain. inhibition, % at 10 µM. 330,000 compounds, 1.4% hits. AID 463195. S. cerevisiae TIM10 strain growth, BacTiter-Glo luminescence, 24 h;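 active = inhibition of 40% or more at the single tested concentration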;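 note: wild-type TIM10 isogenic control strain grown at permissive 25 °C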
NLRP3 yeast inh: inhibitors of NALP3 inflammasome in yeast | Yeast reconstituted NLRP3/ASC/caspase-1, beta-gal luminescence, 24 h | inhibition, % at 10 µM | 330,000 compounds, 0.39% hits | AID 2825;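 active = inhibition of 50% or more; inactive = inhibition below 50%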;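 note: plate controls were induced DMSO wells for no effect and uninduced yeast grown without galactose for full effect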
tim10-1 conf: tim10-1 yeast growth inhibition, confirmed; AID 463213; shares compounds with tim10-1 inh; 7,400 compounds, 56% hits; S. cerevisiae tim10-1 ts strain growth, BacTiter-Glo, 24 h; inhibition, % at 20 µM;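 active = inhibition of yeast growth at or above a set limit in either of two repeat tests at 20 µM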;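 note: tim10-1 mutant grown at permissive 25 °C to find synthetic lethal compounds; 0% = DMSO yeast wells and 100% = medium wells without yeast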
TIM10 conf: confirmation of TIM10 yeast growth inhibitors. shares compounds with TIM10 inh. S. cerevisiae tim10 strain growth, BacTiter-Glo luminescence, 24 h. inhibition, % at 10 µM. 4,600 compounds, 63% hits;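 active = inhibition of yeast growth at or above a set limit in either of two replicates at 10 µM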;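 note: this counterscreen used the strain with wild-type TIM10; 0% = yeast with DMSO and 100% = medium wells lacking yeast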
tim23-1 conf: tim23-1 yeast growth inhibition, confirmed | 4,400 compounds, 83% hits | inhibition, % at 20 µM | shares compounds with tim23-1 inh | AID 463218 | S. cerevisiae tim23-1 growth, BacTiter-Glo luminescence, 24 h;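 active = inhibition above about 39% in either of two replicate wells at 20 µM, limit read from the data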;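 note: temperature-sensitive tim23-1 mutant grown at 25 °C; 0% = DMSO wells with yeast and 100% = medium wells without yeast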
Active calls of the source: *; . = no result shown. Shown are actives, neighbours in structure and some others; about 3.8% of the full set was active somewhere.

SMILES	tim10-1 inh	tim23-1 inh	Yeast superoxide	TIM10 inh	NLRP3 yeast inh	tim10-1 conf	TIM10 conf	tim23-1 conf
COc1ccc(C(=O)/C=C/c2cccs2)c(OC(=O)N2CCOCC2)c1	50*	51*	123	52*	0	34*	40*	42*
O=C(Nc1ccccc1C(=O)N/N=C/c1ccco1)c1ccc(Cl)cc1	39	40	91	22	-11	.	.	.
O=C(N/N=C/c1ccc[nH]1)c1ccc(Cl)cc1	7	-6	98	2	11	.	.	.
COc1cc(C2C(C#N)=C(N)Oc3cc4c(cc32)OCO4)cc(OC)c1OC (stereo unspecified)	-3	-7	98	-19	18	.	.	.
CCC(=O)c1ccc(OCC(=O)Nc2nc(-c3cccnc3)cs2)cc1	-12	-12	107	-24	12	.	.	.
Nc1ccc2nc(-c3ccccc3)sc2c1	23	41	103	24	20	.	.	.
COc1ccc(C(=O)/C(=C/c2cccs2)c2nc3ccccc3o2)cc1	49*	53*	95	43*	23	42*	-15	54*
Cc1ccc(Cl)cc1NC(=O)CC(O)(C(F)(F)F)C(F)(F)F	55*	53*	97	39	24	57*	.	56*
Cc1ccc(C(=O)Nc2ncc(Cc3ccccc3)s2)o1	53*	57*	96	49*	19	50*	50*	54*
CCOc1cccc(-c2nnc(SCC(=O)Nc3cc(OC)cc(OC)c3)n2N)c1	8	-4	116	12	2	.	.	.
Cn1cc([N+](=O)[O-])c(C(=O)Nc2sc3c(c2C#N)CCC3)n1	45*	56*	109	31	-3	34*	.	48*
COc1cc2c(cc1OC)C(c1ccc(-c3ccc(Cl)c(Cl)c3)o1)=NCC2	56*	57*	102	37	28	44*	.	54*
COc1ccccc1C1=NOC(C)(c2nnc(-c3cccc(Cl)c3)o2)C1 (stereo unspecified)	6	18	100	-32	39	.	.	.
COc1ccc(C(=O)NC(=S)NCc2ccco2)cc1Br	46*	54*	88	21	25	38*	.	53*
CCOC(=O)CSC1=NC(=O)/C(=C/c2ccc(OC)cc2)S1	40*	90*	93	59*	21	70*	-6	39*
O=C(/C=C/c1cccc([N+](=O)[O-])c1)c1ccc([N+](=O)[O-])o1	.	.	103	.	.	.	.	.
CCOC(=O)C1C(C(=O)OC)=C(c2ccc(OC)cc2)c2ccc(OC)cc2N1S(=O)(=O)C(F)(F)F (stereo unspecified)	20	39	101	4	.	.	.	.
O=C(COC(=O)c1c(Cl)ccc(Cl)c1Cl)NC(=O)NCc1ccccc1	11	10	92	22	14	.	.	.
O=C1c2cccc3c([N+](=O)[O-])ccc(c23)C(=O)N1c1ccccn1	94*	80*	82	77*	7	89*	-8	77*
Cc1cc(C)c(OCC(=O)OCC(=O)NCC2CCCCC2)c(C)c1	8	28	88	10	23	.	.	.
CC(=O)/C(=C/c1ccccc1)C(=O)Nc1ccccc1C	61*	68*	104	72*	36	52*	63*	54*
Cc1ccc(NC(=O)c2cnn(-c3ccccc3)c2C)cc1	-11	10	104	-13	28	.	.	.
O=C(CCC(=O)N1CCN(c2ccccn2)CC1)Nc1nnc(C(F)(F)F)s1	30	10	83	22	20	.	.	.
CCNC(=S)NNC(=O)c1cc(-c2cccc(C)c2)nc2ccccc12	82*	73*	109	55*	2	79*	41*	72*
O=C1c2ccccc2C(=O)C2OC12 (stereo unspecified)	59*	79*	124	34	-25	38*	.	74*
SMILES	tim10-1 inh	tim23-1 inh	Yeast superoxide	TIM10 inh	NLRP3 yeast inh	tim10-1 conf	TIM10 conf	tim23-1 conf
Cc1csc(NC(=O)c2cc3c(s2)CCCCC3)n1	46*	57*	95	42*	-8	39*	37*	49*
Cc1ccc(C(=O)/C=C/c2ccc3ncccc3c2)cc1	53*	69*	96	52*	36	52*	50*	47*
CC1=C/C(=C\c2ccc3c(c2)OCO3)C(=O)S1	48*	53*	109	46*	-9	39*	40*	20
O=C(c1ccc(Cl)cc1)C(CN1CCCC1)c1ccccc1 (stereo unspecified)	62*	57*	97	46*	24	26	51*	6
CCOC(=O)Cc1csc(NC(=S)NC(=O)c2ccc(Cl)cc2)n1	6	3	112	-2	10	.	.	.
CN(C(=O)/C=C/c1ccc([N+](=O)[O-])s1)c1ccccc1	45*	53*	98	43*	44	59*	49*	50*
CCN(CC)S(=O)(=O)c1ccc(C(=O)NCCOC(=O)c2ccc(F)cc2F)cc1	31	17	99	18	-10	.	.	.
CCn1c(CNC(=O)c2ccccc2F)nnc1SCC(=O)NC1CCCCC1C (stereo unspecified)	19	11	101	-4	13	.	.	.
Cc1nn(CC(=O)NCCCN2CCCC2)c(=O)c2nn(-c3ccccc3)c(C)c12	-12	6	135	0	9	.	.	.
O=c1[nH]c2ccc(Cl)cc2c(-c2ccccc2)c1SC(=S)N1CCOCC1	24	14	109	17	18	.	.	.
CCN(Cc1ccccc1)C(c1ccncc1)c1nnnn1C(C)(C)C (stereo unspecified)	41*	53*	90	30	3	39*	.	37
Cn1cccc1/C=N/n1c(-c2ccc(C(C)(C)C)cc2)n[nH]c1=S	44*	54*	94	37	20	29	.	49*
COc1ccc2c(c1)C(C)=CC(C)(C)N2C(=O)CN1C(=O)CCC1=O	6	22	95	7	-3	.	.	.
O=C(CN1CCN(c2ccccc2O)CC1)NNC(=O)c1ccc(Cl)cc1	-10	5	95	-4	-1	.	.	.
CCC(=O)NC(c1ccco1)c1cc(Cl)c2cccnc2c1O (stereo unspecified)	40	46	93	1	-25	28	.	.
CCOC(=O)N1CCN(c2ncnc3scc(-c4ccc(Cl)cc4)c23)CC1	46*	57*	105	32	17	40*	.	44*
O=C(O)/C=C/C(=O)Nc1ccc(Oc2ccc(NC(=O)/C=C/C(=O)O)cc2)cc1	8	-4	97	-1	-6	.	.	.
CSC1=NC(C(Cl)(Cl)Cl)N=C(c2ccccc2)N1 (stereo unspecified)	7	6	98	10	25	.	.	.

Bioassay records as filed in PubChem BioAssay.
